High-throughput results from PubChem BioAssay.
Akt phos inh – blocks phosphorylation of Akt; Neuro2A IGF-stimulated pAkt S473 HTRF, 20 min; active compounds read low; activity change, % for hits at 50 µM; 360,000 tested, 0.32% active; AID 651550; in the data active = activity change below about -80%; inconclusive = mostly about -51% to -80%; also: % is scaled to controls: 0 for no effect and ±100 for the full control effect
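Neuro2A cells in DMEM with 0.5% FBS, overnight at 37 deg C, given compound at single 50 µM final, then IGF (6 nM final) for 20 min at 37 deg C. Lysed; phospho-Akt Ser473 by HTRF after 24 h, 665/615 ratio.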
BRCA1 expr act – increases BRCA1 expression; MCF7-BRCA1-FFLuc reporter, luminescence, 48 h; response scale: scaled: vehicle 0%, 10 µM genistein 100%; Potency, µM (highest dose often 46.1 µM), without a hit: top-dose activation, most hits filed as activators; 380,000 tested, 1.1% active; also: potency is read from the fitted curve at half-maximal effect; nearly all actives have a fitted effect of over 80% in size
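Cells: MCF7-BRCA1-FFLuc, 2000/well. Exposure: 48 h, 37 °C, 5% CO2. Read: luminescence, 15 min post-substrate. Controls: genistein 10 microM (maximal activation), DMSO (neutral).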
Mm-Cpn inhibitor – M. maripaludis TRiC chaperonin inhibition; purified Mm-Cpn ATPase, ADP Transcreener TR-FRET; Potency, µM (top dose mostly 76.9 µM), for the others: at the top dose activity, negative = inhibition, hits mostly inhibitors; 330,000 tested, 0.031% active; also: potency is read from the fitted curve at half-maximal effect; % is scaled to controls: 0 for no effect and ±100 for the full control effect; nearly all actives have a fitted effect of over 80% in size
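ATP (10 uM final) was added to archaeal chaperonin (25 nM final) after 10 min exposure to test compound at 37°C; after 30 min further incubation, ADP was detected by competitive TR-FRET.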
A-T KAP1 phos – candidate therapy for ataxia-telangiectasia. 320,000 tested, 0.19% active. F2112 A-T fibroblasts, KAP-1 phosphorylation AlphaLISA; neocarzinostatin DNA damage 30 min before lysis. Potency, µM (highest dose often 57.5 µM), without a hit: at the highest dose activation, most hits filed as activators; also: potency is read from the fitted curve at half-maximal effect; % of control where 0% means no effect; nearly all actives have a fitted effect of over 45% in size
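hTERT-immortalized A-T patient fibroblasts (F2112), 500 cells/well in OPTI-MEM, 1% FBS, got compounds for 60 min, then NCS for 30 min at 37C. Lysates were then assayed for phospho-KAP-1 by AlphaLISA (anti-pKAP1 donor, anti-KAP1 acceptor beads), 6 hr at 25C.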
CCT modulator – changes cytosolic chaperonin activity; purified chaperonin ATPase assay, HTRF ADP detection, 30 min; 360,000 tested, 0.3% active; activity change, % (test concentration not listed), hits read low; in the data active = activity change below about -30%; also: % is scaled to controls: 0 for no effect and ±100 for the full control effect
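First, chaperonin was dispensed at 40 nM or 20 nM final depending on batch activity. Next, compounds were pinned at 76 uM and ATP added at 10 uM. After 30 min at 37 °C, ADP detection reagents ran 30 min at ambient temperature.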
* = called active by the depositor; i = inactive; ? = inconclusive; nt = no result given. Rows were chosen to be rich in hits. Some 1.8% of all compounds tested hit in one or more screens of this group. Unless noted, calls follow the shape of the dose curve; as a rule, active = well fitted curve in the direction sought with a large enough effect; inconclusive = small, poorly fitted or top-dose-only effect, or another doubt; inactive = no such curve, though single readings can be large; an effect the other way counts as inactive or inconclusive.

SMILES	Akt phos inh	BRCA1 expr act	Mm-Cpn inhibitor	A-T KAP1 phos	CCT modulator
CCN(CC)c1ccc(C2C(C(N)=O)=C(C)Nc3nc(SCc4ccccc4Cl)nn32)cc1 (stereo not given)	nt	-20%	nt	nt	nt
COc1ccc(CCC(=O)Nc2cc(Cl)ccc2N2CCN(C)CC2)cc1	-107%*	-29%	1%	3%	-1
O=C(NCCCc1ccccc1)c1ccccc1	i	10µM*	0%	-8%	-1
CN(C)/C=C(\C#N)C(=O)c1cccc(Oc2ccc(Br)cc2)c1	-112%*	-5%	-2%	3%	-1
O=C1CCCC/C1=C\Nc1ccc(O)cc1	nt	41%	-13%	5%	2
COc1ccc(C(=O)C(CN2CCOCC2)c2ccccc2)cc1 (stereo not given)	i	-97%	0%	nt	-1
COc1ccccc1/C=C/CN1CCC(Oc2cc(C(=O)NC3CC3)ccc2OC)CC1	i	-1%	2%	0%	-34*
Clc1ccccc1CSc1cc2c(nn1)-c1ccccc1CC2	i	4µM*	2%	3%	1
S=C(Nc1ccc(Br)cc1)NC1CCCCC1	i	10µM*	1%	-5%	-1
O=C(O)c1ccc2noc(-c3ccccc3)c2c1	i	4µM*	1%	4%	1
O=C(Nc1nccs1)c1ccc(COc2ccccc2)o1	i	5.6µM*	0%	-9%	-3
O=C(COc1ccccc1Cl)OCc1cc(=O)n2nc(-c3cccs3)sc2n1	nt	0%	nt	nt	nt
Cc1cc(SCC(=O)c2ccccc2)nc(C)n1	i	10µM*	0%	5%	-2
CCOc1ccccc1NC(=O)N1CCN(C)c2ncccc21	nt	9%	nt	nt	nt
Cc1ccc(CNC(=O)CN(CCc2ccccc2)S(C)(=O)=O)cc1	i	0%	0%	2%	0
O=C(CSc1nnc2sc3ccccc3n12)c1ccco1	i	13µM*	2%	-4%	-5
Cn1cccc1/C=C1\SC(=O)N(c2ccc(O)cc2)C1=O	i	10µM*	-6%	0%	1
O=C(NCCc1ccccc1)c1cnc2n(c1=O)CCS2	i	7.1µM*	1%	0%	-12
Cc1ccc(Nc2nc(N)nc(CSc3nccn3C)n2)c(C)c1	i	7.1µM*	-2%	0%	-1
COc1cc2nc(N3CCCN(C)CC3)nc(N3CCN(C)CC3)c2cc1OC	nt	0%	nt	nt	nt
CCC(C)Sc1ccc(-c2nc3cnccn3c2NC2CCCCC2)cc1 (stereo not given)	i	-31%	-3%	22µM*	0
CC1SCC(NC(=O)c2cccc(Cl)c2)CS1 (stereo not given)	i	0%	-1%	2%	1
O=c1[nH]c(SCc2ccc(Cl)cc2)nc2ccsc12	i	4.5µM*	3%	1%	0
N#Cc1c(-c2cccs2)nc(SCc2ccc(Cl)cc2)[nH]c1=O	i	-8%	-19%	2%	-5
O=C(O)c1cccc(-n2cccc2/C=N/O)c1	-109%*	7%	0%	0%	-1
SMILES	Akt phos inh	BRCA1 expr act	Mm-Cpn inhibitor	A-T KAP1 phos	CCT modulator
COc1ccc2c(c1)CCC/C2=N/OC(=O)c1ccccc1OC	i	14%	-1%	7%	0
O=C(CN1C(=O)NC2(CCCC2)C1=O)NNC(=O)c1ccc(Br)cc1	i	-13%	1%	-2%	-1
CS(=O)(=O)N(CCc1ccccc1)CC(=O)NCc1cccnc1	-108%*	-26%	2%	8%	-2
NNC(=O)c1cccc(S(=O)(=O)Nc2cc(Cl)ccc2Cl)c1	i	0%	1%	28µM*	-2
C=CCSc1nc2ccccc2n1C(=O)/C=C/c1ccc(OC)c(OC)c1	i	-89%	-6%	32µM*	1
Nc1ccc(C2CCCc3nonc32)c2nonc12 (stereo not given)	-113%*	-2%	-7%	nt	-1
CC(C)CNc1ncnc2nc[nH]c12	nt	21%	nt	nt	nt
CC(C)Nc1ccc(-c2nc(-c3ccco3)no2)cc1[N+](=O)[O-]	nt	27%	nt	nt	nt
CCCCNc1c(-c2ccc(OC)c(SC3CCCCC3)c2)nc2cnccn12	i	-40%	-3%	22µM*	1
CC(C)(C)n1nnnc1C(c1ccccn1)N1CCN(C(c2ccccc2)c2ccccc2)CC1 (stereo not given)	i	1%	-1%	1%	2
COc1ccc2c(-c3ccc(SC)cc3)c(-c3ccc(S(C)(=O)=O)cc3)sc2c1	i	-9%	-11%	18%	0
Cc1ccn2c(NC3CCCC3)c(-c3ccncc3)nc2c1	i	-2%	0%	3%	-2
Nc1nc(-c2cccc(Br)c2)cs1	i	11µM*	-2%	-1%	0
COc1ccc(NC(=S)Nc2ccccn2)cc1	i	4µM*	0%	44%	0
C#Cc1ccc([C@H]2C=C(C(=O)NCc3ccccc3)O[C@@H](OCC)[C@@H]2CCCO)cc1	i	-39%	nt	-4%	-68*
COC(=O)[C@@H]1C[C@@]2(O)[C@@H](O)[C@@H](O)[C@@H](O)C[C@H]2N1Cc1ccc(Cl)cc1	i	-1%	0%	40µM*	-3
Cc1ccc([C@H]2C[C@@H](n3cc(C4CC4)nn3)[C@H](O)CN2CC2CCCCC2)cc1	i	?	nt	nt	-74*
Cc1cc2nsnc2c(S(=O)(=O)N2CCN(C)CC2)c1C	i	-2%	2%	8%	0
CCN(CC)c1cc(C)c(/C=C/c2ccnc3ccccc23)cc1C	nt	-9%	nt	nt	nt
O=C(Cn1cnc2ccccc2c1=O)Nc1ccccc1N1CCOCC1	i	-8%	-1%	-3%	-75*
C(=C\c1nc2ccccc2nc1/C=C/c1ccc2c(c1)OCO2)/c1ccc2c(c1)OCO2	nt	11%	nt	nt	nt
Cc1ccc(SCc2nc(N)nc(Nc3ccccc3C)n2)c(C)c1	i	23%	2%	10%	1
COc1ccccc1NC(=O)C1=C(C)Nc2nc(SCc3ccccc3F)nn2C1c1cccs1 (stereo not given)	nt	-16%	nt	nt	nt
CCc1ccc(NC(=S)N2CCN(C)CC2)cc1	i	11µM*	1%	3%	0
C1NNCC12CNNC2	nt	0%	nt	nt	nt
CC(=Nc1ccccc1)C1=C(O)C(Cc2cccc(F)c2)NC1=O (stereo not given)	i	7%	nt	nt	-3
Cc1ccc(C(=O)Oc2oc(-c3ccco3)nc2C=Nc2ccc(Cl)cc2)cc1	i	2µM*	0%	-4%	-1
Cc1cccnc1NC(=S)NC(=O)c1oc2ccccc2c1C	i	2.8µM*	4%	5%	1
c1ccc(NCc2cccnc2)cc1	i	-17%	-1%	1%	-121*
